PubChem BioAssay AID1159580 (chemical genetic matrix, 2015)
Values joined by “and” are separate entries in the source; they are usually repeats but may differ in a detail not shown here. Equal entries are not always repeated. About 2,000 (36%) of roughly 5,500 compounds were called active. Roughly 18% stayed inconclusive and do not appear here. No stated cut-off is given here; in the data, active means normalized growth mostly below about 0.91 (no sharp cut-off); inconclusive means no clear call, values can overlap the other calls; inactive means mostly above about 0.92. The list shows a part of the results.

Assay: chemical genetic growth profiling, strain panel (AID 1159580);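 further: tested at 20 µM; growth read once vehicle control cultures reached saturation at 30 °C; 1 = growth at the plate median or of vehicle wells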
Conditions: S. cerevisiae deletion strains, growth OD

Measured: normalized growth

CC/C(=C(/CC)c1ccc(O)cc1)c1ccc(O)cc1
inactive: locus YAL026C, strain drs2, stronger effect = lower value 0.958 | locus YAL030W, strain snc1, stronger effect = lower value 1 | locus YBL061C, strain skt5, stronger effect = lower value 1 | locus YBR009C, strain hhf1, stronger effect = lower value 0.953 | locus YBR021W, strain FUR4, stronger effect = lower value 0.992 | locus YBR023C, strain chs3, stronger effect = lower value 0.984 | locus YBR171W, strain sec66, stronger effect = lower value 0.987 | locus YBR229C, strain ROT2, stronger effect = lower value 1 | locus YBR231C, strain swc5, stronger effect = lower value 1.03 | locus YBR279W, strain paf1, stronger effect = lower value 0.961 | locus YCL011C, strain gbp2, stronger effect = lower value 0.976 | locus YCL016C, strain dcc1, stronger effect = lower value 0.943 | locus YCL029C, strain bik1, stronger effect = lower value 0.962 | locus YCL061C, strain MRC1, stronger effect = lower value 1 | locus YCL069W, strain vba3, stronger effect = lower value 0.987 | locus YCR088W, strain abp1, stronger effect = lower value 1.02 | locus YDL005C, strain med2, stronger effect = lower value 1.01 | locus YDL035C, strain GPR1, stronger effect = lower value 0.867 | locus YDL040C, strain nat1, stronger effect = lower value 1.01 | locus YDL101C, strain DUN1, stronger effect = lower value 0.963 | locus YDL185W, strain tfp1, stronger effect = lower value 0.997 | locus YDL192W, strain arf1, stronger effect = lower value 0.991 | locus YDR001C, strain nth1, stronger effect = lower value 1.01 | locus YDR069C, strain doa4, stronger effect = lower value 1.02 | locus YDR101C, strain arx1, stronger effect = lower value 0.961 | locus YDR150W, strain NUM1, stronger effect = lower value 1.01 | locus YDR159W, strain sac3, stronger effect = lower value 0.905 | locus YDR297W, strain sur2, stronger effect = lower value 1 | locus YDR318W, strain mcm21, stronger effect = lower value 0.952 | locus YDR334W, strain swr1, stronger effect = lower value 1.04 | locus YDR335W, strain msn5, stronger effect = lower value 1.02 | locus YDR388W, stronger effect = lower value 0.991 | locus YDR392W, strain spt3, stronger effect = lower value 0.869 | locus YDR502C, strain sam2, stronger effect = lower value 0.955 | locus YEL003W, strain gim4, stronger effect = lower value 1 | locus YEL037C, strain rad23, stronger effect = lower value 1.01 | locus YEL061C, strain CIN8 (second series), stronger effect = lower value 1.03 | locus YEL061C, strain CIN8, stronger effect = lower value 0.999 | locus YER015W, strain faa2, stronger effect = lower value 0.945 | locus YER016W, strain bim1, stronger effect = lower value 0.958 | locus YER110C, stronger effect = lower value 1.03 | locus YER111C, strain swi4, stronger effect = lower value 1.05 | locus YER155C, strain BEM2 (second series), stronger effect = lower value 1.03 | locus YER155C, strain BEM2, stronger effect = lower value 0.979 | locus YER167W, strain BCK2, stronger effect = lower value 0.984 | locus YFR010W, strain ubp6, stronger effect = lower value 1.04 | locus YGL078C, strain dbp3, stronger effect = lower value 0.977 | locus YGL086W, strain mad1, stronger effect = lower value 0.955 | locus YGL167C, strain pmr1, stronger effect = lower value 0.995 | locus YGL173C, strain kem1, stronger effect = lower value 0.959 | locus YGL227W, strain vid30, stronger effect = lower value 1.03 | locus YGL240W, strain doc1, stronger effect = lower value 0.98 | locus YGL248W, strain PDE1, stronger effect = lower value 0.915 | locus YGL253W, strain hxk2, stronger effect = lower value 0.989 | locus YGR135W, strain pre9, stronger effect = lower value 0.962 | locus YGR252W, strain gcn5, stronger effect = lower value 0.921 | locus YHR013C, strain ard1, stronger effect = lower value 1.09 | locus YHR027C, strain rpn1, stronger effect = lower value 0.98 | locus YHR030C, strain SLT2, stronger effect = lower value 0.98 and 0.958 | locus YHR079C, strain IRE1 (second series), stronger effect = lower value 1.01 | locus YHR079C, strain IRE1, stronger effect = lower value 0.96 | locus YHR094C, strain hxt1, stronger effect = lower value 1 | locus YHR129C, strain ARP1, stronger effect = lower value 0.976 | locus YHR142W, strain chs7, stronger effect = lower value 1.03 | locus YHR200W, strain rpn10, stronger effect = lower value 0.991 | locus YIL066C, strain RNR3, stronger effect = lower value 0.937 | locus YIL073C, strain SPO22, stronger effect = lower value 1.21 | locus YIL125W, strain kgd1, stronger effect = lower value 0.995 | locus YIR030C, strain dcg1, stronger effect = lower value 0.998 | locus YJL092W, strain hpr5, stronger effect = lower value 1 | locus YJL095W, strain BCK1 (second series), stronger effect = lower value 0.982 | locus YJL115W, strain asf1, stronger effect = lower value 1.04 | locus YJL129C, strain trk1, stronger effect = lower value 0.94 | locus YJL134W, strain LCB3, stronger effect = lower value 1 | locus YJL154C, strain vps35, stronger effect = lower value 0.997 | locus YJL164C, strain tpk1, stronger effect = lower value 0.944 | locus YJL166W, strain qcr8, stronger effect = lower value 0.958 | locus YJL168C, strain set2, stronger effect = lower value 1 | locus YJL187C, strain SWE1 (second series), stronger effect = lower value 0.923 | locus YJR043C, strain POL32, stronger effect = lower value 0.952 | locus YJR066W, strain TOR1, stronger effect = lower value 0.938 | locus YJR075W, strain HOC1, stronger effect = lower value 0.959
active: locus YAL021C, strain ccr4, stronger effect = lower value 1.09 [resistant] | locus YDL074C, strain BRE1, stronger effect = lower value 0.776 | locus YDR137W, strain rgp1, stronger effect = lower value 0.49 | locus YDR162C, strain NBP2, stronger effect = lower value 0.754 | locus YDR195W, strain ref2 1.2 [resistant]
0.795 (active) and 0.97 (inactive): locus YJL095W, strain BCK1, stronger effect = lower value
